Results published in PubChem BioAssay (NCI).
About 83,000 compounds went through this panel and 20% of them were active in at least one assay; those are over-represented in the sample as a whole.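 Negative percent growth values reflect cell death: -40 means 40% of the cells present at the start died, and -100 means all died.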 Unmarked numbers belong to inactive results. Activity calls are given as the source filed them. Rule for the calls: active = growth percent below 10; inactive = the rest.

Tests used:
Experiment in all cases: NCI-60 one-dose screen, 48 h (100 = growth as untreated, 0 = no growth, -100 = all killed)
Settings in all cases: 10 µM unless noted
NCI-H23 lung = tested on: NCI-H23 lung
NCI-H226 lung = tested on: NCI-H226 lung
NCI-H322M lung = tested on: NCI-H322M lung
HOP-62 NSCLC = tested on: HOP-62 NSCLC
NCI-H460 lung = tested on: NCI-H460 lung
HOP-92 NSCLC = tested on: HOP-92 NSCLC
NCI-H522 lung = tested on: NCI-H522 lung
A549/ATCC NSCLC = tested on: A549/ATCC NSCLC
786-0 renal = tested on: 786-0 renal
COLO 205 colon = tested on: COLO 205 colon
DU-145 prostate = tested on: DU-145 prostate
K-562 leukemia = tested on: K-562 leukemia
MALME-3M melanoma = tested on: MALME-3M melanoma
MDA-MB-231 breast = tested on: MDA-MB-231 breast
RXF 393 renal = tested on: RXF 393 renal
SF-268 CNS = tested on: SF-268 CNS
SF-295 CNS = tested on: SF-295 CNS
SF-539 CNS = tested on: SF-539 CNS
UACC-257 melanoma = tested on: UACC-257 melanoma
M14 melanoma = tested on: M14 melanoma

Compound	growth (NCI-H23 lung)	growth (NCI-H226 lung)	growth (NCI-H322M lung)	growth (HOP-62 NSCLC)	growth (NCI-H460 lung)	growth (HOP-92 NSCLC)	growth (NCI-H522 lung)	growth (A549/ATCC NSCLC)	growth (786-0 renal)	growth (COLO 205 colon)	growth (DU-145 prostate)	growth (K-562 leukemia)	growth (MALME-3M melanoma)	growth (MDA-MB-231 breast)	growth (RXF 393 renal)	growth (SF-268 CNS)	growth (SF-295 CNS)	growth (SF-539 CNS)	growth (UACC-257 melanoma)	growth (M14 melanoma)
c1ccc(Cn2cc3c(c2-c2ccccc2)CCc2cnoc2-3)cc1	78.8%	83.6%	95.6%	75.1%	53.7%	65.8%	56.6%	59.6%	80.2%	80.5%	88.3%	16.2%	45.8%	87.2%	80.6%	76.6%	60.4%	71.9%	92.4%	44.1%
CN(C)c1ccc(C(=S)c2ccc(N(C)C)cc2)cc1	78.9%	85.9%	103%	65.8%	92.6%	71.3%	29%	67%	95.6%	62%	98.9%	28.4%	50.3%	72.2%	84.2%	79.7%	80%	77.1%	81%	51.1%
Cc1nc([P+](c2ccccc2)(c2ccccc2)c2ccccc2)c(N2CCCCC2)o1	17.1%	53.9%	78.4%	30.3%	12.7%	16.7%	28.8%	32.8%	60.3%	-45.3% (active)	30.2%	15.8%	53.7%	43.5%	67%	26%	32.7%	46.6%	8.05% (active)	37%
CCOC(=O)c1nnn(-c2no[n+]([O-])c2-c2ccc(OC)cc2)c1COc1cccc2cccnc12	31.6%	8.91% (active)	98.8%	30.6%	8.47% (active)	17.6%	-52.7% (active)	71.9%	25.8%	-25% (active)	11.8%	11.9%	68.6%	17%	22.5%	21.8%	33.4%	-3.16% (active)	59.1%	12.4%
C=C(C)[C@@H]1CC[C@]2(C(=O)N3CCN(C)CC3)CC[C@]3(C)[C@H](CC[C@@H]4[C@@](C)(CCC(=O)O)[C@H](C(=C)C)CC[C@]43C)[C@@H]12	95.4%	93.3%	98.5%	95.5%	78%	78.6%	73.5%	65.7%	90.2%	94.3%	99.9%	58%	87%	91.2%	93.3%	80.6%	78.8%	92.6%	83.5%	87.1%
COC(=O)c1ccc2c(c1)c1c(C)c3cnccc3c(C)c1n2C	-47.1% (active)	-41.1% (active)	-14% (active)	-24.7% (active)	-32.4% (active)	-16.6% (active)	-65.1% (active)	-17% (active)	-63.4% (active)	-39.9% (active)	-4.07% (active)	1.64% (active)	-73.7% (active)	-16.7% (active)	-76.1% (active)	3.86% (active)	-10.5% (active)	-37.5% (active)	-41.4% (active)	-88.6% (active)
COc1ccccc1/C=C/C(=O)Nc1ccc(F)cc1	88.2%	98%	104%	88.7%	102%	86.8%	72.4%	92.9%	97.7%	101%	98.6%	84.8%	95.9%	88.6%	102%	99.7%	96%	101%	99.4%	96.7%
NC(=O)c1ccccc1OCC(=O)Nc1ccc(Cl)c(Cl)c1	104%	96.3%	96.8%	96.8%	100%	88.7%	83.1%	114%	109%	105%	114%	91%	100%	96.1%	104%	107%	98.9%	85.1%	112%	111%
O=C1c2cccnc2C(=O)c2c1c(C(=O)OCCc1ccccn1)c1ccccn21	-55.8% (active)	-50.1% (active)	-53.3% (active)	-79% (active)	-71% (active)	15.1%	-50.4% (active)	-65.9% (active)	-63.2% (active)	-62.3% (active)	-87.9% (active)	-2.55% (active)	-57.5% (active)	5.98% (active)	-46.6% (active)	-1.63% (active)	-50.9% (active)	-57.2% (active)	-53.2% (active)	-70.5% (active)
Cc1ncc(C(=O)Nc2ccc(CN3CCN(C)CC3)c(C(F)(F)F)c2)cc1C#Cc1cnc(N)c2ccc(C#N)cc12	29.5%	0.011% (active)	27.9%	-7.92% (active)	11.2%	-20.2% (active)	27.2%	22.9%	-70.1% (active)	5.29% (active)	8.97% (active)	-35.3% (active)	-55.6% (active)	-76.5% (active)	-64% (active)	16.7%	54.1%	-0.429% (active)	-9.1% (active)	-41.5% (active)
CC(C)(C)OC(=O)CN1CCc2c(sc3ncnc(N4CCN(c5ccc(F)cc5)CC4)c23)C1	88.2%	73.1%	83.6%	93.2%	88.6%	84%	82%	90.3%	81.8%	86.4%	90.1%	87.7%	90.6%	75.7%	92.2%	81.9%	104%	81.6%	97.7%	98.4%
O=C1CCCC1[n+]1ccccc1 (stereo not given)	108%	105%	93.6%	80.8%	111%	97.4%	62.1%	72.3%	82.2%	86.1%	105%	108%	89.9%	105%	121%	95.2%	95.1%	82.6%	79.2%	95%
Cn1cc(-c2nonc2-c2c[nH]c3ccccc23)c2cc(Br)ccc21	52.9%	75.5%	53.2%	25.2%	14.9%	63.4%	7.04% (active)	27.9%	50.6%	15%	58.1%	11.1%	40.8%	37%	70.9%	43.3%	24.5%	40.1%	71.5%	18.5%
Cc1[nH]c(C(=O)Nc2ccccc2OC2CCN(CCN3CCOCC3)CC2)c(Cl)c1Cl	97.6%	79.6%	99.9%	89.9%	108%	70.9%	47.6%	99%	57.5%	102%	105%	57.5%	106%	75.9%	83.6%	81.5%	97.7%	89.6%	115%	106%
O=C(O)CC(C(=O)O)/C(=C\c1ccccc1)c1ccccc1 (stereo not given)	105%	86.4%	116%	89.3%	106%	93.3%	128%	99.5%	114%	99.5%	139%	103%	117%	121%	104%	113%	115%	122%	100%	121%
C=C(C)[C@@H]1CC[C@]2(C(=O)Nc3ccccn3)CC[C@]3(C)[C@H](CC[C@@H]4[C@@]5(C)CCCNC(C)(C)[C@@H]5CC[C@]43C)[C@@H]12	19.5%	43.3%	65.5%	30.4%	-40.3% (active)	41.8%	12.6%	23.1%	33.9%	-62.2% (active)	34.8%	-1.45% (active)	-2.67% (active)	49.9%	51.3%	39.8%	44.4%	34.1%	9.84% (active)	26.6%
